Data reported in PubChem BioAssay AID504847 (National Center for Advancing Translational Sciences (NCATS), 2011).
About 3,700 (0.93%) of roughly 400,000 compounds were called active. Another 3% or so got no clear call; they are omitted. The list comes from a sample in which actives are over-represented; it also holds similar structures and randomly drawn compounds. Unmarked numbers belong to inactive results. Calls come from the whole dose curve; as a rule, active = well fitted inhibition curve with a large enough effect; inconclusive = small, poorly fitted or top-dose-only effect, or another doubt; inactive = no such curve, though single readings can be large or run the other way. Where a SMILES comes first, the peptide text is derived from it. Side-chain parts run from the residue outwards. [ ]: non-standard residue; d: D form. The star is where a group is joined. X1 = CCC(C)C(N)C1=NC(C(=O)*)CS1; Orn = NCCC[CH](N)C(=O)O

Biological target: Vitamin D3 receptor (Homo sapiens) (UniProt P11473)
Test: Inhibitors of the vitamin D receptor (VDR): qHTS
Conditions: VDR-SRC2-3 peptide fluorescence polarization, 2 h; max response, negative = inhibition: active compounds read low
In short: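 Measured by FP: displacement of SRC2-3 coactivator peptide from VDR by library compounds, following a two-hour ambient incubation.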
% is set by controls: 0 for no effect and ±100 for the full control effect; potency is the fitted concentration of half-maximal effect.

Sequence of Vitamin D3 receptor (Homo sapiens) (P11473 whole entry, looked up): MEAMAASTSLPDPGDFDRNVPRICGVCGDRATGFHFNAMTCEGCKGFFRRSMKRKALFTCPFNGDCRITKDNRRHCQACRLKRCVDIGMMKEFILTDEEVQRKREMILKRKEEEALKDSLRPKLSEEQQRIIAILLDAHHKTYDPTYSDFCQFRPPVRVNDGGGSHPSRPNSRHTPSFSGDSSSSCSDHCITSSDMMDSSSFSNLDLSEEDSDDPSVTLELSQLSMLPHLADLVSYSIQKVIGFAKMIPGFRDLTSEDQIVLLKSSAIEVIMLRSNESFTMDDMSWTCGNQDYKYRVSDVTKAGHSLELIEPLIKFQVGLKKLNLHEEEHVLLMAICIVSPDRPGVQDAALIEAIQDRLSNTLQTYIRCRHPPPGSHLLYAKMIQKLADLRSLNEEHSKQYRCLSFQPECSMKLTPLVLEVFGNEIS

Compound | Potency | max response, negative = inhibition [%]
Cc1cccc2nc(-c3ccc(Cl)s3)c(Nc3ccc4c(c3)OCCO4)n12 | – | -14.5
Cc1ccc(NC(=S)NCCc2ccc(Cl)cc2)c(C)c1 | – | 2.39
COc1ccc(NC(=O)CCCc2nnc3n(CCC(C)C)c(=O)c4sccc4n23)c(OC)c1 | – | -1.71
COc1ccc(N(C(=O)c2cccnc2)S(=O)(=O)c2ccc(OC)c(OC)c2)cc1 | – | 2.95
O=C(Nc1ccccc1-c1ccccc1)c1ccccc1[N+](=O)[O-] | – | -7.79
Cc1ccc(-c2nn3c(=O)cc(CN4CCN(S(=O)(=O)c5ccc(Cl)cc5)CC4)nc3s2)cc1 | – | 6.31
COc1ccc2c(c1)C=C(C(=O)NCc1cc(Br)ccc1OC)CO2 | – | 8.92
CCc1ccccc1N1CC(c2nc3ccccc3n2CCCCOc2ccccc2)CC1=O (configuration not stated) | – | 13.5
O=C(CCN1CCc2ccccc2C(O)(c2ccccc2)C1)c1ccc2c(c1)OCCO2 (configuration not stated) | 35.5 µM (active) | –
Cc1cccc(NC(=O)CSc2ncc(-c3ccccc3)[nH]2)c1C | – | -15.6
NCCCNC(=S)NCCCN(Cc1ccc(Cl)cc1)c1ccc(Br)cn1 | – | -24.7
Cc1ccccc1NC(=O)Cn1c(=O)n(CCCCC(=O)NCc2ccccc2Cl)c(=O)c2ccccc21 | – | -9.56
CC(C)Oc1ccc(CC(=O)NNC(=S)Nc2ccc(Br)cc2)cc1 | 70.8 µM (active) | –
CCC(C)NC(=O)Cn1c(=O)n(-c2ccc(Cl)cc2)c(=O)c2c3c(sc21)CCCC3 (configuration not stated) | – | 7.47
COc1ccc(-c2nc3sc(CCNS(=O)(=O)c4ccc(F)c(C)c4)c(C)n3n2)cc1 | – | 16
CN(C)C(=S)N=c1ssc(=S)n1Cc1ccco1 | 44.7 µM (active) | –
CCOc1cccc(CC(=O)N2CCc3c([nH]c4ccccc34)C2c2ccc(F)cc2)c1OCC (configuration not stated) | – | 6.55
Cc1ccc(C)c(N2CCN(C(c3ccccc3)c3nnc(-c4ccccc4)o3)CC2)c1 (configuration not stated) | – | 0
CN(C)N=Nc1ccc2nc[nH]c2c1 | 35.5 µM (active) | –

Compound | Potency | max response, negative = inhibition [%]
CCCCC(=O)Nc1c2c(nn1-c1ccc([N+](=O)[O-])cc1)CS(=O)(=O)C2 | – | -18.5
CCCn1c2ccccc2c2cnn(CC(=O)N(CC)c3cc(C)ccc3C)c(=O)c21 | – | 3.02
CC(Sc1nnc2c(n1)C1CCC2(C)C1(C)C)C(=O)Nc1ccccc1 (configuration not stated) | – | -21.5
COc1ccnc2c1c(=O)n(Cc1cccc(F)c1)c(=O)n2C | – | 0.374
CC(C)c1ccc(NC(=S)NNc2ccc(Cl)c(C(=O)O)c2)cc1 | 39.8 µM (active) | –
COc1ccc(-c2onc(C)c2C)cc1S(=O)(=O)NCC1CCN(Cc2cccc(F)c2)CC1 | – | -0.795
CCc1ccccc1NC(=O)CSc1nc(C)c(C(=O)Nc2ccccc2)c(-c2ccc(Cl)cc2)c1C#N | – | 5.32
Cc1ccc(NC(=O)C2CCN(S(=O)(=O)c3cc(-c4noc(C)n4)ccc3C)CC2)c(C)c1 | – | 14.7
O=C(CC1N=C2c3ccccc3N=C(SCc3cccc(Cl)c3)N2C1=O)NCc1ccc2c(c1)OCO2 (configuration not stated) | – | 13.3
CC1CN(Cc2ccco2)C(=S)N(c2ccccc2)C1=O (configuration not stated) | – | 8.1
CCOc1ccc(NC(=O)c2c(NCc3cccc(OC)c3OC)sc3c2CCC3)cc1 | – | -0.323
CCOC(=O)c1c(NC(=O)c2ccc(S(=O)(=O)N3CCCC(C)C3)cc2)sc2c1CCN(C(C)C)C2 (configuration not stated) | – | 21.6
COc1cccc(NC(=O)CSC2=Nc3ccccc3C3=NC(CC(=O)NC4CCCCC4)C(=O)N23)c1 (configuration not stated) | – | 1.75
CCCC[C@H]1C(=O)N(c2ccccc2)N(c2ccc(O)cc2)C1=O | 10 µM (active) | –
COc1ccc(CCNC(=O)c2ccc(CSCc3ccc(C)cc3)o2)cc1OC | – | 9.55
CCOC(OCC)OCC | – | -7.21
CCOC(=O)Cc1csc(NC(=O)CSc2nc(C)cc(=O)[nH]2)n1 | 44.7 µM (active) | –
COc1ccc(N(CC(=O)Nc2cc(OC)ccc2OC)S(=O)(=O)c2c(C)noc2C)cc1 | – | 5.52
CC(=O)Nc1ccc(S(=O)(=O)N2N=NC3C2C2CC4C3(CN(C(=O)OC(C)(C)C)S4(=O)=O)O2)cc1 (configuration not stated) | – | -28.4

Compound | Potency | max response, negative = inhibition [%]
Cc1ccccc1CCNC(=O)C1CCN(c2nc3ccccc3nc2C(F)(F)F)CC1 | – | 5.88
COc1ccccc1NC(=O)/C=C/C(N)=O | – | 1.2
Cc1nc2cnc(N3CCNCC3)nc2n(CCc2ccccc2)c1=O | – | -10.9
O=C(/C=C/c1ccccc1)c1ccccc1O | 17.8 µM (active) | –
COc1ccc(N2CCN(c3nc(-c4ccccc4F)nc4ccccc34)CC2)cc1 | – | 21.1
O=C(Nc1ccccc1Cl)N1CCC(CN2CCCC2)CC1 | – | 6.62
COC(=O)c1cccc(NC(=O)c2cccc(N3C(=O)CCC3=O)c2)c1 | – | -2.51
COCCOC(=O)c1sc(=S)n(CCOC)c1N | – | -9.87
O=C(Nc1ccccc1Cl)/C(Cl)=C(\Cl)S(=O)c1ccccc1 (configuration not stated) | 3.98 µM (active) | –
O=C(Nc1ccc2nc(SCC(=O)N3CCc4ccccc43)sc2c1)c1ccccc1F | – | 0.401
CCOC(=O)c1ccccc1N1C(=O)C2Sc3[nH]c(=O)sc3C(/C=C/c3ccccc3)C2C1=O (configuration not stated) | – | -26.2
Cc1cc(C)c(NC(=O)CN2C(=O)c3cccnc3Oc3ccc(Cl)cc32)c(C)c1 | – | 7.84
O=C(COC(=O)Cc1ccc(F)cc1)Nc1cc(S(=O)(=O)N2CCOCC2)ccc1N1CCCC1 | – | 2.6
CCOc1ccc(NC(=O)c2c(NC(=O)Cc3ccccc3)sc3c2CCCCC3)cc1 | 17.8 µM (active) | –
COc1ccc(-c2cc(=O)oc3cc(OCC(=O)N[C@@H](Cc4c[nH]c5ccccc45)C(=O)O)ccc23)cc1 | – | -24.6
CCC(C)C(N)C1=NC(C(=O)NC(CC(C)C)C(=O)NC(CCC(=O)O)C(=O)NC(C(=O)NCCCCC2NC(=O)C(CC(N)=O)NC(=O)C(CC(=O)O)NC(=O)C(Cc3cnc[nH]3)NC(=O)C(Cc3ccccc3)NC(=O)C(C(C)CC)NC(=O)C(CCCN)NC2=O)C(C)CC)CS1 (stereo not drawn) (cyclo(DNK([Ile-Glu-Leu-X1])[Orn]IFH); configuration not given here) | – | -26.4
Oc1c(Cl)cc(Cl)c(Cl)c1Cc1c(O)c(Cl)cc(Cl)c1Cl | 44.7 µM (active) | –
O=[N+]([O-])c1cccc2ncccc12 | 12.6 µM (active) | –
COc1ccc(CCNC(=O)CCCn2c(=O)c3ccccc3n(Cc3ccc(C)cc3)c2=O)cc1OC | – | -9.82
